The text below walks through data of PubChem BioAssay (NCI).

The panel holds about 83,000 compounds, 20% with a hit somewhere; the sample as a whole holds those more often.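 The test compound was applied at a single concentration to cells in 96-well plates for 48 hours, and percent growth was recorded.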 A number with no mark means an inactive call. The source made the active and inactive calls. Rule for the calls: active = growth percent below 10; inactive = the rest.

Some test systems named below: SR leukemia; OVCAR-8 ovarian; OVCAR-5 ovarian; OVCAR-4 ovarian; SK-OV-3 ovarian; IGROV1 ovarian; OVCAR-3 ovarian; HS 578T breast; NCI/ADR-RES ovarian; T-47D breast; MDA-MB-435 melanoma; SW-620 colon; MCF7 breast; HCT-116 colon; HCC-2998 colon; KM12 colon; BT-549 breast; RPMI-8226 leukemia.
Common to all, as to assay: NCI-60 one-dose screen, 48 h (100 = growth as untreated, 0 = no growth, -100 = all killed)
Details in all cases: 10 µM unless noted

As for `CC(C)C1=C[C@@]23CC[C@@H]4[C@](C)(CCC[C@@]4(C)C(=O)OCC#CCN4CCCC4)[C@H]2C[C@@H]1[C@H]1C(=O)OC(=O)[C@H]13`, the growth is 92% in the assay with SR leukemia; 115% in the assay with OVCAR-8 ovarian; 97.3% in the assay with OVCAR-5 ovarian; 92% with OVCAR-4 ovarian; 90.5% in the assay with SK-OV-3 ovarian; 81.9% in the assay on IGROV1 ovarian. For the same compound, the growth with OVCAR-3 ovarian was 94.2%; with HS 578T breast, 99.2%; with NCI/ADR-RES ovarian, 99.3%; in the assay on T-47D breast, 73.9%; in the assay on MDA-MB-435 melanoma it was 102%; in the assay with SW-620 colon, 109%. The growth was 84.7% with MCF7 breast, 88.8% in the assay with HCT-116 colon, 108% in the assay on HCC-2998 colon and 87.3% in the assay on KM12 colon.
Turning to `N=S(=O)(NC(=O)c1ccc(Cl)cc1Cl)c1ccc(Br)s1` (centres undefined), the growth in the assay on SR leukemia was 75%; in the assay with OVCAR-8 ovarian it was 90.9%; in the assay with OVCAR-5 ovarian, 119%; with SK-OV-3 ovarian, 96.4%; with IGROV1 ovarian, -1.49% (active); in the assay with OVCAR-3 ovarian, 105%. Moreover, the growth with HS 578T breast was 87.3%; in the assay with NCI/ADR-RES ovarian, 91.3%; in the assay with T-47D breast, 103%; with BT-549 breast, 99.5%; in the assay with MDA-MB-435 melanoma it was 96.2%; in the assay on SW-620 colon it was 80.9%. Moreover, the growth in the assay with MCF7 breast is 91.5%; in the assay with HCT-116 colon, 80.6%; with HCC-2998 colon, 102%; in the assay on KM12 colon, 88.5%.
As to `C(=N\Nc1ccccn1)/c1ccccn1`, the growth in the assay on RPMI-8226 leukemia is 35.5%; with OVCAR-8 ovarian, 13.6%; in the assay on OVCAR-5 ovarian it was 40.7%; in the assay with OVCAR-4 ovarian, 10.6%; with SK-OV-3 ovarian it was 30.5%; in the assay on IGROV1 ovarian, 10.7%. The growth in the assay with OVCAR-3 ovarian is 7.56% (active); in the assay with HS 578T breast it was 62.8%; with NCI/ADR-RES ovarian it was -9.79% (active); in the assay on T-47D breast it was 22.8%; with BT-549 breast, -16.8% (active); in the assay on MDA-MB-435 melanoma, 33.6%. The growth with SW-620 colon is 37.4%; with MCF7 breast, 12.4%; in the assay on HCT-116 colon, 4.73% (active); in the assay on HCC-2998 colon, 19.2%; in the assay with KM12 colon it was 29.6%.
`Oc1cccc(Nc2nccc(-c3ccc4ccccc4c3)n2)c1`: the growth is 9.15% (active) in the assay with RPMI-8226 leukemia; 29.4% in the assay with OVCAR-8 ovarian; 58.4% in the assay on OVCAR-5 ovarian; 86.5% in the assay with OVCAR-4 ovarian; 27.2% in the assay with SK-OV-3 ovarian; 41.7% in the assay with IGROV1 ovarian. Also, the growth was 14.7% with OVCAR-3 ovarian; 13% in the assay on HS 578T breast; 19.9% in the assay on NCI/ADR-RES ovarian; 47.6% with T-47D breast; 41.3% with BT-549 breast; -1.27% (active) with MDA-MB-435 melanoma. The growth in the assay on SW-620 colon is 31.3%; in the assay on MCF7 breast it was 25.3%; with HCT-116 colon it was 20.6%; in the assay on HCC-2998 colon it was 52.2%; in the assay with KM12 colon, 28.2%.
As to `COc1cc2c(c(OC)c1OC)-c1ccc(N=NC(N)=S)c(=O)cc1[C@@H](NC(C)=O)CC2`, the growth is 30.8% in the assay with RPMI-8226 leukemia; 1.13% (active) in the assay with OVCAR-8 ovarian; 48.5% with OVCAR-5 ovarian; 33.5% in the assay with OVCAR-4 ovarian; 12.1% in the assay with SK-OV-3 ovarian; 5.37% (active) with IGROV1 ovarian. The growth was -52.2% (active) in the assay on OVCAR-3 ovarian; 24.2% with HS 578T breast; 82.1% in the assay with NCI/ADR-RES ovarian; 62.2% in the assay with T-47D breast; -37.5% (active) with BT-549 breast; 0.0927% (active) with MDA-MB-435 melanoma. For the same compound, the growth was 17.3% with SW-620 colon; 8.57% (active) with MCF7 breast; -28.4% (active) in the assay on HCT-116 colon; -13.6% (active) in the assay on HCC-2998 colon; -31.1% (active) in the assay with KM12 colon.
On to `CNC(=O)c1cc(Oc2ccc3nc(NC(=O)Nc4ccc(CN5CCOCC5)c(C(F)(F)F)c4)sc3c2)ccn1`, for which the growth is -0.0928% (active) in the assay on SR leukemia; 18% in the assay on OVCAR-8 ovarian; 38.6% in the assay on OVCAR-5 ovarian; 20% in the assay with OVCAR-4 ovarian; 40% in the assay with IGROV1 ovarian; 6.85% (active) with OVCAR-3 ovarian. In addition, the growth in the assay with HS 578T breast was 47.3%; in the assay on NCI/ADR-RES ovarian, 4.65% (active); with T-47D breast, 22.7%; with MDA-MB-435 melanoma, 13%; with SW-620 colon, 27.4%; in the assay with MCF7 breast, 6.95% (active). The growth was 6.2% (active) in the assay on HCT-116 colon, 32.3% in the assay on HCC-2998 colon and 6.28% (active) in the assay on KM12 colon.
Turning to `COc1ccc(-c2cc(/C=C3\C(=O)Nc4ccc(Cl)cc43)[nH]n2)cc1`, the growth in the assay on SR leukemia is 10.6%; with OVCAR-8 ovarian it was 67.5%; in the assay with OVCAR-5 ovarian, 92.5%; in the assay on OVCAR-4 ovarian, 101%; in the assay with SK-OV-3 ovarian, 60%; in the assay with IGROV1 ovarian, 17.7%. Further, the growth is 31.6% with OVCAR-3 ovarian; 68.6% with HS 578T breast; 34.2% in the assay with NCI/ADR-RES ovarian; 47.4% with T-47D breast; 55.4% in the assay with BT-549 breast; -27.4% (active) in the assay on MDA-MB-435 melanoma. Also, the growth in the assay with SW-620 colon was 26.9%; in the assay on MCF7 breast, 17%; with HCT-116 colon, 26.8%; in the assay with HCC-2998 colon, 94.3%; in the assay on KM12 colon, 43.8%.
In the case of `CC(=O)OCC1OC(OC2=C(CC=C(Cl)Cl)C(=O)c3ccccc3C2=O)C(OC(C)=O)C(OC(C)=O)C1OC(C)=O` (centres undefined), the growth is 9.85% (active) with RPMI-8226 leukemia; 18% with OVCAR-8 ovarian; 105% in the assay on OVCAR-5 ovarian; -34.4% (active) with OVCAR-4 ovarian; 96% in the assay on SK-OV-3 ovarian; 83.4% in the assay on IGROV1 ovarian. Further, the growth is 46.4% in the assay on OVCAR-3 ovarian; 96.9% with HS 578T breast; 93.1% in the assay on NCI/ADR-RES ovarian; -18.2% (active) in the assay with T-47D breast; 71.2% in the assay with BT-549 breast; 89.9% with MDA-MB-435 melanoma. Moreover, the growth in the assay on SW-620 colon was 22.9%; in the assay with MCF7 breast, 19.9%; in the assay on HCT-116 colon, 31.6%; in the assay with HCC-2998 colon, 102%; with KM12 colon, 82.2%.
As for `CCCN(CCC)CN(CCC)CCC`, the growth with SR leukemia is 101%; in the assay with OVCAR-8 ovarian, 105%; in the assay on OVCAR-5 ovarian, 102%; in the assay with OVCAR-4 ovarian, 117%; with SK-OV-3 ovarian it was 102%; in the assay on IGROV1 ovarian, 111%. Moreover, the growth in the assay on OVCAR-3 ovarian was 92.1%; with HS 578T breast it was 98.8%; with NCI/ADR-RES ovarian, 105%; in the assay with T-47D breast, 102%; in the assay on BT-549 breast, 91.4%; in the assay with MDA-MB-435 melanoma, 99.4%. Also, the growth with SW-620 colon is 103%; in the assay on MCF7 breast, 93%; with HCT-116 colon, 95.7%; with HCC-2998 colon, 104%; in the assay on KM12 colon, 101%.
